About 7,900 targets were measured; listed, in parts, are those with a hit and a random draw of the rest. About 0.6% of all pairs of compound and target were hits.
Columns and labels:
Assay in all cases: log2 fold change, soluble protein after heating vs DMSO (PISA); higher = thermal stabilisation; K562 cells, 10 uM, 30 min; active = over 0.2 and 3.5 SD of the protein, either way, in both replicates (recomputed)
[1] = compound: Cc1sc2c(c1C)C(c1ccc(Cl)cc1)=N[C@@H](CC(=O)OC(C)(C)C)c1nnc(C)n1-2
Procedure, shortened: (§1)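 Soluble protein was quantified by TMTpro 16plex LC-MS/MS after channel sums were equalised. It was obtained as the supernatant after 21,000xg for 90 min from pooled aliquots of K562 cells (2×10^6 cells/mL, 10 μM compound, 30 min) heated for 3 min across 48°C-58°C and extracted in PBS with 0.5% NP-40 at 4°C. Thermal stability values are relative to control samples and come from duplicates. They are given as log2 fold changes.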

[2] = compound: CC1=C(SC2=C1C(=N[C@H](C3=NN=C(N32)C)CC(=O)N)C4=CC=C(C=C4)Cl)C
Procedure, shortened: as §1

[3] = compound: CC1=C2C(=CC=C1)N=C(N(C2=O)C3=CC=CC=C3C)CN4C=NC5=C(N=CN=C54)N
Procedure, shortened: as §1

[4] = compound: c1ccc([C@@H]2C[C@H]2NC2CCNCC2)cc1
Procedure, shortened: as §1

[5] = compound: C1=CC=C(C=C1)[C@H](COC2=CC3=C(C=C2)NC(=O)N3)NC(=O)C4=CC=CN(C4=O)CC5=CC(=C(C=C5)F)F
Procedure, shortened: as §1

Measured: log2 fold change

RPS19 (UniProt M0R2L9)
inactive: [1] 0.183

RICTOR isoform 3 (UniProt Q6R327)
inactive: [1] 0.043

SH2D1B (UniProt O14796)
inactive: [2] 0.205 | [3] -0.047 | [1] 0.003 | [4] 0.033

SIK3 (UniProt H0Y4E8)
inactive: [2] 0.034 | [3] 0.025 | [1] 0.118 | [4] 0.028

SAAL1 (UniProt Q96ER3)
inactive: [5] -0.054 | [2] 0.03 | [3] 0.046 | [1] 0.109 | [4] -0.043

SDHAF4 (UniProt Q5VUM1)
inactive: [5] 0.053 | [2] 0.16 | [1] -0.025 | [4] 0.073

RNF26 (UniProt Q9BY78)
inactive: [5] 0.005 | [3] -0.104

RBM4 (UniProt Q9BWF3)
Sequence of UniProt Q9BWF3 (Q9BWF3 whole entry, looked up): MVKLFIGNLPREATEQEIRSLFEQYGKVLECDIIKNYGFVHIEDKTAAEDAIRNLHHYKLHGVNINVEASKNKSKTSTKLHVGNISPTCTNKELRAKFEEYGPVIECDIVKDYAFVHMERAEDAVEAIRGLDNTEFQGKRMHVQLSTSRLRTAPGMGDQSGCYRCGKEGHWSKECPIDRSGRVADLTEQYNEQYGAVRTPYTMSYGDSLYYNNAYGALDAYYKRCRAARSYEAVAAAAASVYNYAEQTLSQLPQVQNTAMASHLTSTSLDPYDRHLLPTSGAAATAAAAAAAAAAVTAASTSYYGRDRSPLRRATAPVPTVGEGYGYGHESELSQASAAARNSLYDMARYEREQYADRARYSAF
inactive: [5] -0.029 | [2] -0.074 | [3] -0.011 | [1] 0.009 | [4] 0.073

RBM6 (UniProt P78332)
Sequence of UniProt P78332 (P78332 whole entry, looked up): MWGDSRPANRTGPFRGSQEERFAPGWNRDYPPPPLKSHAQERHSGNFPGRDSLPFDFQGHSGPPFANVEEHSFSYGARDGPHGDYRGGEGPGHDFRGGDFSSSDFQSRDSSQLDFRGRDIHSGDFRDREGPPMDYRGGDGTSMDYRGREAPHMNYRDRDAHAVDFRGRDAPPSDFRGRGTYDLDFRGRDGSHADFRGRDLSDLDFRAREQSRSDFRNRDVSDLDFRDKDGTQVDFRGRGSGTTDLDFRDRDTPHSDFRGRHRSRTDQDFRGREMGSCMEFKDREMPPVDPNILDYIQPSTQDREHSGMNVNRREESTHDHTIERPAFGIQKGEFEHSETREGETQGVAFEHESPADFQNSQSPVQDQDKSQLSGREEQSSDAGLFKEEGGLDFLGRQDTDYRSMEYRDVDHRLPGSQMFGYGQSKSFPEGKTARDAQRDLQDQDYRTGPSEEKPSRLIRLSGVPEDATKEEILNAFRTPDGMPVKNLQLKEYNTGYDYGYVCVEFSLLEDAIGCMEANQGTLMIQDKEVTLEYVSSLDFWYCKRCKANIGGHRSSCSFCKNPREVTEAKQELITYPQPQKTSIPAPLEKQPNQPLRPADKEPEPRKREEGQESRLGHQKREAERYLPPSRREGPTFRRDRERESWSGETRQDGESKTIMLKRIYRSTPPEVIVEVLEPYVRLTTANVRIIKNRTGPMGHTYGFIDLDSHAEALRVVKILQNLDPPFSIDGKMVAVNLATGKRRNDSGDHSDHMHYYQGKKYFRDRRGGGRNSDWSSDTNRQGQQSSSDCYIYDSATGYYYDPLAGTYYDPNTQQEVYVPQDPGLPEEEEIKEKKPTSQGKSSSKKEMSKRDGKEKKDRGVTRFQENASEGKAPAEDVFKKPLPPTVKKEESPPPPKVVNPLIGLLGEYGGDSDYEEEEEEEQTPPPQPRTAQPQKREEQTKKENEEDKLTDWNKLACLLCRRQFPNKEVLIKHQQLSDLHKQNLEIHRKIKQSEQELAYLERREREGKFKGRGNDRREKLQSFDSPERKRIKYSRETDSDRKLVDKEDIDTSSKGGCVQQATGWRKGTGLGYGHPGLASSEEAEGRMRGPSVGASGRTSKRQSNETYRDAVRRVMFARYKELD
inactive: [2] -0.075 | [1] 0.012 | [4] 0.076

SDC3 (UniProt O75056)
inactive: [2] -0.012 | [3] 0.071 | [1] -0.044 | [4] 0.052

RUFY3 isoform 3 (UniProt Q7L099)
Sequence of UniProt Q7L099 (Q7L099 whole entry, looked up): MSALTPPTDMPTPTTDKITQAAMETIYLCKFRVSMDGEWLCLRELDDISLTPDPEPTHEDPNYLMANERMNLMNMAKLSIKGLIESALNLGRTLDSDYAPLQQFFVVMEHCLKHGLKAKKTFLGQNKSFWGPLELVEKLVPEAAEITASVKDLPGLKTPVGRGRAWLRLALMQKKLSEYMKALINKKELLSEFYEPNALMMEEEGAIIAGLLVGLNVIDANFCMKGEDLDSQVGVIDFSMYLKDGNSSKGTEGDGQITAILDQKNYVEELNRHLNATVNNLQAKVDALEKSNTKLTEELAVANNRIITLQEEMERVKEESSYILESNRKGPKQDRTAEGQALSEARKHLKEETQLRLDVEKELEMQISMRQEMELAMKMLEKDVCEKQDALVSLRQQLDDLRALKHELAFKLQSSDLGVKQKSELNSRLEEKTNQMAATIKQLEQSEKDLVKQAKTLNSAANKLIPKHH
inactive: [2] -0.004 | [3] 0.061 | [1] 0.016 | [4] 0.029

SAMD4B (UniProt Q5PRF9)
inactive: [5] 0.107 | [2] -0.027 | [1] 0.039 | [4] 0.058

SF3B5 (UniProt Q9BWJ5)
inactive: [5] 0.056 | [3] -0.032 | [1] 0.007

RABGAP1L isoform 5 (UniProt Q5R372)
inactive: [5] 0.027 | [2] 0.027 | [1] 0.113 | [4] 0.066

RBM48 isoform 2 (UniProt Q5RL73)
inactive: [5] 0.008 | [2] 0.058 | [1] -0.36 | [4] 0.113

RMDN2 isoform 2 (UniProt Q96LZ7)
inactive: [3] 0.164

RTF2 (UniProt Q9BY42)
inactive: [5] 0.054 | [2] -0.009 | [3] 0.068 | [1] -0.038 | [4] 0.045

SEC23IP (UniProt Q9Y6Y8)
inactive: [5] -0.037 | [2] 0.001 | [3] 0.063 | [1] 0.031 | [4] -0.037

SESN2 (UniProt P58004)
inactive: [5] -0.03 | [2] -0.031 | [3] 0.067 | [1] 0.066 | [4] -0.028

SDCBP isoform 2 (UniProt O00560)
inactive: [5] -0.08 | [1] 0.169

RRAS2 isoform 4 (UniProt P62070)
inactive: [5] 0.045 | [2] -0.017 | [3] -0.062 | [1] -0.03 | [4] 0.011

SEMG2 (UniProt Q02383)
Sequence of UniProt Q02383 (Q02383 whole entry, looked up): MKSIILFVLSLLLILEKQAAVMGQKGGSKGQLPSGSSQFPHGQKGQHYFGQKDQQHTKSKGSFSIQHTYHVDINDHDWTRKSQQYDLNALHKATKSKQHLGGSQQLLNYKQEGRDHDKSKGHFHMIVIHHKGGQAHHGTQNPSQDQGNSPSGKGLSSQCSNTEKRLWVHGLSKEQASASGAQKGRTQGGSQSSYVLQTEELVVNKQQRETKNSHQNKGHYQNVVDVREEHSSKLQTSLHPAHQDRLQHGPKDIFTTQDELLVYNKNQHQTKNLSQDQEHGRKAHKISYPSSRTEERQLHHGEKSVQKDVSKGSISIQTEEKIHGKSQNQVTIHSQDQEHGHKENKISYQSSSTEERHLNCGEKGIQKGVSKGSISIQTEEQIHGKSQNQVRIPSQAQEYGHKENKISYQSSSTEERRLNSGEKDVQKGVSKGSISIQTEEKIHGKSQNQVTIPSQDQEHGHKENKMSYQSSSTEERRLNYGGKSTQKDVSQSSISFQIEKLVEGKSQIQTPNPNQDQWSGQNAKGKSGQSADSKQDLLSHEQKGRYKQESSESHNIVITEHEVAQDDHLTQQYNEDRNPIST
inactive: [5] 0.038 | [2] 0.063 | [1] -0.047 | [4] -0.066

SLC1A5 (UniProt Q15758)
inactive: [5] -0.003 | [2] 0.035 | [3] -0.026 | [1] 0.013 | [4] 0.022

RPS3A (UniProt P61247)
inactive: [5] 0.053 | [2] -0.162 | [3] -0.139 | [1] 0.099 | [4] 0

SERINC1 (UniProt Q9NRX5)
inactive: [5] 0.021 | [3] 0.027 | [1] -0.08

SCD (UniProt O00767)
inactive: [5] 0.011 | [2] -0.019 | [3] 0.012 | [1] 0.054 | [4] 0.027

RPS5 (UniProt P46782)
inactive: [5] 0.049 | [2] -0.144 | [3] -0.214 | [1] 0.082 | [4] 0.001

RBBP6 (UniProt Q7Z6E9)
Sequence of UniProt Q7Z6E9 (Q7Z6E9 whole entry, looked up): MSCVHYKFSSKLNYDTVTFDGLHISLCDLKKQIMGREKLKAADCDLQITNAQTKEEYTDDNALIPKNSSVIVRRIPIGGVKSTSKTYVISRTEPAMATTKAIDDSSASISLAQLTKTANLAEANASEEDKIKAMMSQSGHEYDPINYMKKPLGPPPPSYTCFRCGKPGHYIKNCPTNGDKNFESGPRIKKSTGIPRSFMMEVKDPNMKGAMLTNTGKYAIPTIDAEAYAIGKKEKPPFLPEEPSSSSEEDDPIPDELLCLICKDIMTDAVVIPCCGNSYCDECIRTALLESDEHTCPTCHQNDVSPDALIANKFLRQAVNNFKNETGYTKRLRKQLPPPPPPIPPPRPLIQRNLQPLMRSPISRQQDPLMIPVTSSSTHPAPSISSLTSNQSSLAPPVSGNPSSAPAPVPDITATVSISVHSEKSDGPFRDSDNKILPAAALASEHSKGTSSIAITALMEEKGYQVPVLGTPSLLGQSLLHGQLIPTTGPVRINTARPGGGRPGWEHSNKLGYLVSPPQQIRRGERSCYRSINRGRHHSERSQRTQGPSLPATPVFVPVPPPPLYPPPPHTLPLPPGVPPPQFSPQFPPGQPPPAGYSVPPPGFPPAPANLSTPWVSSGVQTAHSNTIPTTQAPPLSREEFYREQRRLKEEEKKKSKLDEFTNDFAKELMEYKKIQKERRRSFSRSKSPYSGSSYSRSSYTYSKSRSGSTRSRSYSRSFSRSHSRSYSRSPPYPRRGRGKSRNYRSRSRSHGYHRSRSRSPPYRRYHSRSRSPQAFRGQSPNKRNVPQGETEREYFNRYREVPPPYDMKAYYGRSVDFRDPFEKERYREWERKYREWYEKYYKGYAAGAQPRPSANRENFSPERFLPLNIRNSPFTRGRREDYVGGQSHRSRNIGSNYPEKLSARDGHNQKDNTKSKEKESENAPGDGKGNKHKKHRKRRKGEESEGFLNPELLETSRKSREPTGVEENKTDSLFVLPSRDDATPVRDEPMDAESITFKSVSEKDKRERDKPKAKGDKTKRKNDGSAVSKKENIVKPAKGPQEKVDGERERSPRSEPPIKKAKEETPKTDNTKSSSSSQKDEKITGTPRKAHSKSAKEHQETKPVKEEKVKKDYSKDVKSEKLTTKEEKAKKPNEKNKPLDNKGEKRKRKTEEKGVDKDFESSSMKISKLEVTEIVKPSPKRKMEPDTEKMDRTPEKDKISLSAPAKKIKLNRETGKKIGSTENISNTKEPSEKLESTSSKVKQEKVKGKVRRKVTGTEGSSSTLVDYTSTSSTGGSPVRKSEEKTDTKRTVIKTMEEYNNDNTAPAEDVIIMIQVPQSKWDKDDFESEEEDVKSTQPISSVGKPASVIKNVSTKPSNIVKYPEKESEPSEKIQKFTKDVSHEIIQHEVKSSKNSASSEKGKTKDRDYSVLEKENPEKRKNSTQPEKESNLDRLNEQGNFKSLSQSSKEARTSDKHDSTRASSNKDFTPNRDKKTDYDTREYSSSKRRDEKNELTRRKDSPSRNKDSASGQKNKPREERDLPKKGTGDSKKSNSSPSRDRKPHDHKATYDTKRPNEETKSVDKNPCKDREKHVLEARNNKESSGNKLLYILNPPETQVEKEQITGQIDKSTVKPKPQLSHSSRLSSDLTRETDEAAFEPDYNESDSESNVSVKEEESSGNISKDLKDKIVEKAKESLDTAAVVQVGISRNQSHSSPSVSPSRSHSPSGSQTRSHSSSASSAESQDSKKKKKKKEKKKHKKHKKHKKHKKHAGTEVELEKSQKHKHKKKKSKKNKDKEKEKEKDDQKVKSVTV
inactive: [5] 0.094 | [2] 0.119 | [3] -0.017 | [1] 0.066 | [4] -0.32

SAP30 (UniProt O75446)
Sequence of UniProt O75446 (O75446 whole entry, looked up): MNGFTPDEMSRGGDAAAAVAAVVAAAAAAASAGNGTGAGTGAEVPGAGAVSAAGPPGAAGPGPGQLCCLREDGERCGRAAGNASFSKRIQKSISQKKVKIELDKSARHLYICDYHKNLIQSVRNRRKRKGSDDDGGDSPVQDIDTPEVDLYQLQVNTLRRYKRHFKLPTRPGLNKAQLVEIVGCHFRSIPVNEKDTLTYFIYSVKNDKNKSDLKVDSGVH
inactive: [2] -0.006 | [3] -0.002 | [4] -0.032

RNF220 (UniProt Q5VTB9)
inactive: [5] 0.004 | [2] 0.072 | [3] 0.14 | [1] -0.045 | [4] 0.038

RUNX1 isoform 8 (UniProt Q01196)
inactive: [5] -0.042 | [3] 0.025

S100A10 (UniProt P60903)
inactive: [5] 0.651 | [2] 0.061 | [1] -0.127 | [4] -0.01

ROMO1 (UniProt P60602)
inactive: [5] 0.045 | [2] -0.061 | [1] 0.172 | [4] 0.082

SLC12A9 (UniProt Q9BXP2)
inactive: [5] 0.013 | [2] -0.002 | [3] 0.014 | [1] -0.035 | [4] 0.028

SH3GL1 (UniProt Q99961)
inactive: [5] -0.073 | [2] 0 | [3] 0.118 | [1] 0.002 | [4] -0.049

RBMY1E (UniProt A6NEQ0)
Sequence of UniProt A6NEQ0 (A6NEQ0 whole entry, looked up): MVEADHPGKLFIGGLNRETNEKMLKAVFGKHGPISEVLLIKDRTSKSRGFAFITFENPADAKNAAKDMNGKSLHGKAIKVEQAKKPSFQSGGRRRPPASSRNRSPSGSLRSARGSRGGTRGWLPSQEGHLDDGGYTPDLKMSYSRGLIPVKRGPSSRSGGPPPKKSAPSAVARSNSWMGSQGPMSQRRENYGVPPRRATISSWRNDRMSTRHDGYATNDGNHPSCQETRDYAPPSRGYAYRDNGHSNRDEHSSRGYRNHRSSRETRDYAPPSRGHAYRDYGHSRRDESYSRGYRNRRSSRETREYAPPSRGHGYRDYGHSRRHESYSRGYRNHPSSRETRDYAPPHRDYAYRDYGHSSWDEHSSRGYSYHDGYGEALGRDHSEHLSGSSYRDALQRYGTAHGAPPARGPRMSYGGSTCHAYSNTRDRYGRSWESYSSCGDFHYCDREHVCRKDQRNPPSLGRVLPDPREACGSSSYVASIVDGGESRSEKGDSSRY
inactive: [5] 0.063 | [2] -0.02 | [1] 0.001 | [4] 0.145

RPS3A (UniProt D6R9B6)
inactive: [1] 0.248

RGS10 (UniProt O43665)
inactive: [5] 0.014 | [2] 0.042 | [3] -0.035 | [1] -0.022 | [4] -0.058

SEC16A isoform 5 (UniProt O15027)
inactive: [5] 0.014 | [2] 0.012 | [3] 0.154 | [1] 0.011 | [4] -0.006

RPS3 (UniProt E9PJN9)
inactive: [1] 0.141
